# From PubChem
# CendR NRP1 mod: modulators of CendR peptide binding to NRP-1, primary screen, biochemical, fluorescence polarization, uHTS; 360,000 compounds, 0.85% hits; FAM-RPARPAR peptide binding to NRP-1; Neuropilin-1 (Homo sapiens), O14786; inhibition, % at 25 µM;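 active = inhibition or corrected inhibition above about 18%, plus a signal ratio from 0.5 to 1.5, limit read from the data, passing the limit was not always enough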
# PABP polyA inh: PABP poly(A) RNA binding inhibitors, primary screen, biochemical, fluorescence polarization, uHTS; inhibition, % at 35 µM; 290,000 compounds, 1% hits; AID 2014, 2009;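 note: calls also rest on retests at 20 µM and on dose response follow-up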
# eIF4H FP inh: human eIF4H binding inhibitors, primary screen, translation initiation inhibitor project, biochemical, uHTS, fluorescence polarization; Eukaryotic translation initiation factor 4H (Homo sapiens), Q15056; eIF4H fluorescence polarization binding assay; inhibition, % at 35 µM; 290,000 compounds, 0.94% hits; AID 2012, 2009;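 note: calls also rest on retests at 20 µM and on dose response follow-up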
# MLLE-PAM2 inh: inhibitors of PABP1 MLLE–PAM2 peptide binding, primary screen, biochemical, fluorescence polarization, FITC-PAM2, GST-MLLE. AID 588489, 2011. inhibition, % at 20 µM. Polyadenylate-binding protein 1 (Homo sapiens), P11940. 360,000 compounds, 0.36% hits; in the data active = inhibition above about 35%, passing the limit was not always enough;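 note: plate controls were DMSO wells with GST-MLLE for no effect and wells lacking GST-MLLE protein for full effect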
# An asterisk follows results filed as active; ? = inconclusive; . = no result given; + = active, no number. This is a sample that favours compounds with a hit; in the whole collection about 2.1% have one here. Unless noted, the rule behind the calls is not given here.
SMILES,CendR NRP1 mod,PABP polyA inh,eIF4H FP inh,MLLE-PAM2 inh
CCOc1ccccc1N1Cc2cc(C)c(C)cc2C1,-12,-3,3,-21
Cn1nc(C(=O)NC2CCCCC2)c2c1-c1ccccc1S(=O)(=O)C2,3,7,-5,9
CCc1nnc(NC(=O)CSc2ccc(-c3ccco3)nn2)s1,-5,+,95*,-3
COCCNC(=O)C1(C)CCCN(Cc2cc(-c3ccccc3)on2)C1 (stereo not drawn),-3,.,.,-1
CCc1c(C(C)S(=O)(=O)c2ccccc2)[nH]c(=O)n1CC (stereo not drawn),5,-7,2,40*
COc1ccc(OC)c(NC(=O)c2sc3nc(Cc4ccccc4)cc(C(F)(F)F)c3c2N)c1,24*,-1,0,-17
CC(C)Cc1ccc(C(C)C(=O)Nc2nccs2)cc1 (stereo not drawn),10,+,80*,-4
O=C(CCCCn1ccc(=O)[nH]c1=O)Nc1ccc(O)c(C(=O)O)c1,8,.,.,-3
CC[n+]1ccc(/C=C2\Sc3ccccc3N2CCCS(=O)(=O)[O-])c2ccccc21,-19,55*,0,-143
O=C(Nc1ccccc1N1CCOCC1)c1cccc2ccccc12,-3,.,.,-5
CCS(=O)(=O)c1nc(S(=O)(=O)c2ccc(C)cc2)c(N2CC(C)OC(C)C2)s1 (stereo not drawn),-3,10,10,3
CCc1cc(=O)oc2cc(C)cc(OCC(=O)NCc3cccnc3)c12,1,7,79*,9
Cc1ccccc1OCC(=O)NNC(=O)Cn1[nH]c(=O)c2ccccc2c1=O,14,.,.,15
CC1C2(C)OCC(C#N)(C(=N)O2)C1(C#N)C#N (stereo not drawn),.,36*,63*,.
CC(=O)Nc1ccc(NC(=O)CC2SC(=O)N(CC(=O)c3ccccc3)C2=O)cc1 (stereo not drawn),-3,10,-17,25
Cc1c(C(=O)NCc2ccc3c(c2)cc(C)n3C)cccc1[N+](=O)[O-],15,0,19,48*
O=C(Nc1ccccc1)Nc1sccc1-c1nc2ccccc2s1,-31,4,28,-70
Cc1ccc(N(CC(N)=O)C2SC(=O)N(Cc3ccccc3)C2=O)cc1 (stereo not drawn),-1,-2,-2,42*
Cc1ccc(OC(=O)c2cccc(S(=O)(=O)N3CCN(C)CC3)c2)c(Br)c1,-6,-1,-4,-2
CCOC(=O)C1=CCN(S(=O)(=O)c2ccc(C)cc2)[C@H]1c1ccccc1Cl,12,.,.,12
CCN(CC(=O)Nc1c(F)cccc1F)C(=O)C1CC(=O)N(c2ccccc2OC)C1 (stereo not drawn),5,62*,10,-3
O=C(CSc1ccsc1[N+](=O)[O-])N1CCN(c2ccc(Cl)cc2)CC1,-10,+,77*,3
CC(=O)N1CCN(S(=O)(=O)c2cccc(C(=O)NC3CCCC(C)C3C)c2)CC1 (stereo not drawn),1,.,.,-71
Cc1ccc(S(=O)(=O)N2CCCCC2)cc1C(=O)NCCN1CCOCC1,14,.,.,1
CC(=O)Nc1cc(-c2nn(C)c(=O)c3ccccc23)ccc1N1CCOCC1,8,+,?,-7
SMILES,CendR NRP1 mod,PABP polyA inh,eIF4H FP inh,MLLE-PAM2 inh
O=C(NC(=S)NC(CO)Cc1ccccc1)c1ccc(F)cc1 (stereo not drawn),12,-3,2,33*
COc1cc(Cl)c(C)cc1NC(=O)CN(C)C1CCS(=O)(=O)C1 (stereo not drawn),-3,.,.,0
CCCCCc1ccnc(CC(=O)c2ccc(OC)cc2)c1,-10,.,.,-141
C[C@H](CO)N1C[C@H](C)[C@@H](CN(C)C(=O)c2ccncc2)OCc2cnnn2CCCC1=O,-13,.,.,15
CCOc1ccc(N=C/C=C/c2ccccc2)c(O)c1,-25,119*,?,-8
COCC(=O)Nc1cc(C)cn(Cc2c(F)cccc2Cl)c1=O,-2,-1,-6,-13
Cc1cc(=O)[nH]c(SCn2nnc3ccccc3c2=O)n1,-14,-5,-11,43*
CC(C)(O)C(=O)NNC(=S)NCc1ccco1,7,24,4,-1
O=C(O)c1cccc(-c2ccc(/C=N/Nc3ccc([N+](=O)[O-])cc3)o2)c1,16,22*,54,-141
COc1ccc(N2CCN(C(=O)CSc3nc4[nH]ncc4c(=O)n3-c3ccc(Br)cc3)CC2)cc1,6,3,3,-8
Cc1ccc(-c2nnn(CC(=O)N(c3ccc4c(c3)OCCO4)C(C(=O)NCC3CCCO3)c3ccc(F)cc3)n2)o1 (stereo not drawn),12,-9,-11,-1
COCCCNC(=O)Cn1ccc(NC(=O)OCc2ccccc2)nc1=O,8,.,.,-13
CC(SC1=Nc2ccccc2C2CC=NN12)C(=O)NC1(C#N)CCCCC1 (stereo not drawn),8,.,.,41*
